Data on 53 molecules can be found in ChEMBL document CHEMBL4808148, “HDAC6 screening dataset using tau-based substrate in an enzymatic assay yields selective inhibitors and activators” (2021).

Assay [1] addresses T1, Protein deacetylase HDAC6 (Homo sapiens) (UniProt Q9UBN7).
T1 sequence (whole entry): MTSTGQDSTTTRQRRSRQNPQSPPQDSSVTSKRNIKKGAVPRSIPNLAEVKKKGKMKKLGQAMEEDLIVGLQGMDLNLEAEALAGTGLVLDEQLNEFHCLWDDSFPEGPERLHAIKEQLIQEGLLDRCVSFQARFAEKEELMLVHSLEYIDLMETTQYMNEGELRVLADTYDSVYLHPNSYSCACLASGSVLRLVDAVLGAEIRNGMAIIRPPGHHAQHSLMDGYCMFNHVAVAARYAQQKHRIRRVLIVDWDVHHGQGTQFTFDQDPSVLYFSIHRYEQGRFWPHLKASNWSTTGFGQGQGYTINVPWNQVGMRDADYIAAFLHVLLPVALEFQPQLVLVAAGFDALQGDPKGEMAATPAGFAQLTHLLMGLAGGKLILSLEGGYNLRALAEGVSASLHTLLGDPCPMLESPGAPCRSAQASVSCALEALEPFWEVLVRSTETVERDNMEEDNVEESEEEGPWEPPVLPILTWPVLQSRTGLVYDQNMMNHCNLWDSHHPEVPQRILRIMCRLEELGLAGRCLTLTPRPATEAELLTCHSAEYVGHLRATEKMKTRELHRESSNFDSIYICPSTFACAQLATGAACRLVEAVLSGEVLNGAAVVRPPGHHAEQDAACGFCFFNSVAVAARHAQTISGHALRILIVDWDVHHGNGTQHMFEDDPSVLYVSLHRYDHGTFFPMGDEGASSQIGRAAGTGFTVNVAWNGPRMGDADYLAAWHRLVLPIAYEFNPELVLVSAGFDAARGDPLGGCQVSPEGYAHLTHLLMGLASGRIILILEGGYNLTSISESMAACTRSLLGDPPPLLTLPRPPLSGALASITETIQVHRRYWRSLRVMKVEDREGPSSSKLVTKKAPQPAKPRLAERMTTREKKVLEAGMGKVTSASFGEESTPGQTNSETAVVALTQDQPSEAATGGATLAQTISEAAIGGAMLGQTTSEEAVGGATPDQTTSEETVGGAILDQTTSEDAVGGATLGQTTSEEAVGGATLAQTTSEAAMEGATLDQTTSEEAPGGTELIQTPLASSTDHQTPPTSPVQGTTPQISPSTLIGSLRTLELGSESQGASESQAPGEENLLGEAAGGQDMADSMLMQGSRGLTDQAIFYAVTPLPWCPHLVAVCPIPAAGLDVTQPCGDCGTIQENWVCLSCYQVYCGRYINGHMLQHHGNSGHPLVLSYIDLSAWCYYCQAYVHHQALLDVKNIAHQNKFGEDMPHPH
As to conditions: at 10 µM.

In assay [2] the target is Protein deacetylase HDAC6 (Homo sapiens) (UniProt Q9UBN7). Particulars: at 10 µM. The source holds these as a separate data set.

Values joined by “and” are separate entries in the source; they are usually repeats but may differ in a detail not shown here. Identical values can stand only once. Among all 5,600 compounds or so, about 150 (2.7%) showed an effect of 50% or more. The list comes from a sample in which strong results are over-represented; it also holds similar structures and randomly drawn compounds. Starred links: 1 amine or outer side, 2 acyl side, 3 side chain; linkers in the order of their positions; H or OH if unused. Positions of bridges follow the written chain, without caps; N, C: chain ends. Non-standard residues stand in square brackets, D forms with d. Residues, ends and D or L forms follow the SMILES beside them. ξ: configuration not given here. *: point of attachment. hTyr(3S-OH,4S-OH,3'-OSO3H) = N[C@H](C(=O)O)[C@H](O)[C@@H](O)c1ccc(O)c(OS(=O)(=O)O)c1; Orn(4R-OH,5R-OH) = O=C([C@H](C[C@@H](O)[C@@H](O)N[*:3])N[*:1])[*:2]; Pro(3S-OH,4S-Me) = C[C@H]1CN[C@H](C(=O)O)[C@H]1O; X1 = CCCCCOc1ccc(-c2cc(-c3ccc(C(=O)*)cc3)no2)cc1; Gln(3R-OH) = NC(=O)C[C@@H](O)[C@H](N)C(=O)O; Hyp = O=C(O)[C@@H]1C[C@@H](O)CN1; ξThr(3R) = C[C@@H](O)C(N)C(=O)O

In the case of `CN(C)c1nc(N)c(C(=O)Nc2cccnc2)nc1Cl`, in assay [1], the inhibition (commonly the relative decrease from the control value, in per cent) was determined as 80.9%.
The same measure, in the same setting: then `N#Cc1cnc2c(Cl)cc(NCc3cn(CCN4CCCCCC4)nn3)cc2c1Nc1ccc(F)c(Cl)c1`, with -2.34%; and `c1ccc(CN2CCC3(CCc4ccccc43)CC2)cc1`, with -2.02%.
For the molecule `NC[C@H]1O[C@H](O[C@H]2[C@H](O[C@@H]3O[C@H](CO)[C@@H](O)[C@H]3O)[C@@H](O)[C@H](N)C[C@@H]2N)[C@H](N)[C@@H](O)[C@@H]1O`, the inhibition in assay [1] is -5.95% and -3.47%.
As for `COc1cc(NC(=O)c2ccccn2)ccc1Cl`, the inhibition in assay [1] was determined as 94.4%.
For the molecule `Cn1ncc2c(N3CCOCC3)nc(-c3cccc(O)c3)nc21`, the inhibition in assay [1] is -1.99%.
In the case of `O=C(O)c1ccccc1C(=O)Nc1ccc(-c2ccccc2)cc1`, the inhibition in assay [1] was found to be 54.2%.
For `CC(C)C(=O)SCCCCC[C@H](NC(=O)OC(C)(C)C)C(=O)NC12CC3CC(CC(C3)C1)C2`, the inhibition in assay [1] worked out at 52.4%.
As to `O=C1c2cccc(O)c2C(=O)c2c(O)cc(CO)cc21`, the inhibition in assay [1] was 5.42%.
On the same count and under the same terms, as for `N#CC(c1ccccc1)(c1ccccc1)c1ccccc1Cl`, the figure is -3.49%; as for `COc1ccc(S(=O)(=O)N2CCCN(S(=O)(=O)c3ccc(OC)c(OC)c3)CC2)cc1OC`, -6.17%; as for `COc1cc(-c2ccc(/N=N/c3ccc4c(S(=O)(=O)O)cc(S(=O)(=O)O)c(N)c4c3O)c(OC)c2)ccc1/N=N/c1ccc2c(S(=O)(=O)O)cc(S(=O)(=O)O)c(N)c2c1O`, 50.8%.
Regarding `CN1C(=O)C(N2CCCCC2)S/C1=C\C(=O)O` (stereo not drawn), in assay [1], the inhibition worked out at 0.03%.
With `CCOCc1cc(OC)c(-c2ccc(C[C@H](NC(=O)c3c(F)cccc3F)C(=O)O)cc2)c(OC)c1`, in assay [1], the inhibition was -3.54%.
For `CC[C@H](NC(=O)c1c(O)c(-c2ccccc2)nc2ccccc12)c1ccccc1`, the inhibition in assay [1] was 2.06%.
The same measure, in the same setting: then `Cc1oc(-c2ccccc2)nc1CCOc1ccc(CC2SC(=O)NC2=O)c2sccc12` (stereo not drawn), with -4.87%.
Still for that read-out and setting: as for `N=C1N[C@H]2[C@H](CS[C@H]2CCCCC(=O)O)N1`, the figure is 1.67%; as for `COc1ccc(NS(=O)(=O)c2ccc(/N=N/c3ccc(O)c(C(=O)O)c3)cc2)nn1`, -4.06%.
Same read-out and setting: then `Oc1ccc(-c2nc3cc(O)cc(Br)c3o2)cc1`, with 54.3%; and `O=C(O)c1ccc2c(c1)C(=O)N(c1cccc(Oc3ccc([N+](=O)[O-])cc3)c1)C2=O`, with 23.5%.
Consider `C=C1/C(=C\C=C2/CCC[C@]3(C)[C@@H]([C@H](C)CCCC(O)(C(F)(F)F)C(F)(F)F)CC[C@@H]23)C[C@@H](O)C[C@@H]1O`, for which, in assay [1], the inhibition turned out to be 4.32%.
The same measure, in the same setting: as for `CS(=O)(=O)c1ccc(-c2cnc(N)c(C(=O)Nc3ccccc3)n2)cc1`, the figure is 2.63%; as for `CCC[S+]([O-])c1ccc2[nH]c(NC(=O)OC)nc2c1` (stereo not drawn), 68.9%.
The same measure, in the same setting: as for `COCCOc1cnc2ccn([C@H](C)c3nnc4c(F)cc(-c5cnn(C)c5)cn34)c(=O)c2c1`, the figure is -3.49%; as for `CCCCCOc1ccc(-c2cc(-c3ccc(C(=O)N[C@H]4C[C@@H](O)[C@@H](O)NC(=O)[C@@H]5[C@@H](O)[C@@H](C)CN5C(=O)[C@H]([C@H](O)CC(N)=O)NC(=O)[C@H]([C@H](O)[C@@H](O)c5ccc(O)c(OS(=O)(=O)O)c5)NC(=O)[C@@H]5C[C@@H](O)CN5C(=O)C([C@@H](C)O)NC4=O)cc3)no2)cc1` (stereo partly drawn) (X1-[Orn(4R-OH,5R-OH)][ξThr(3R)][Hyp][hTyr(3S-OH,4S-OH,3'-OSO3H)][Gln(3R-OH)][Pro(3S-OH,4S-Me)]; lactam 1-C), 4.51%.
Same read-out and setting: as for `CN(C)C(=S)SC(=S)N(C)C`, the figure is 12.2%; as for `c1cc(-c2cnn3cc(-c4ccc(OCCN5CCCCC5)cc4)cnc23)ccn1`, 60.7%.
`CN[C@@H]1[C@@H](O[C@H]2O[C@H](CO)[C@@H](N)[C@H](O)[C@H]2O)O[C@H]2C[C@@H](N)[C@H](O[C@H]3[C@H](O)[C@@H](O)[C@H](N)C[C@@H]3N)O[C@@H]2[C@@H]1O`: the inhibition in assay [1] is 10.2%.
Same read-out and setting: as for `O=C(Nc1cc(C(F)(F)F)ccc1O)Nc1cc(C(F)(F)F)ccc1O`, the figure is 0.26%.
As for `Cc1[nH]c(/C=C2\C(=O)Nc3ccc(F)cc32)c(C)c1C(=O)NCCN1CCCC1`, the inhibition in assay [1] came to 2.96%.
Still for that read-out and setting: as for `Cc1oc2ccccc2c1CNC(=O)NCc1cccs1`, the figure is 2.62%; as for `COc1cccc(OC)c1-c1ccc(C[C@H](NC(=O)c2c(Cl)cccc2Cl)C(=O)O)cc1`, -2.4%.
On to `c1ccc(OCc2ccc(CCCN3CCOCC3)cc2)cc1`, for which the inhibition in assay [1] was 22.1%.
Take `O=C(Nc1ccccc1C(=O)Nc1ccc(CCO)cc1)c1ccc([N+](=O)[O-])cc1`: the inhibition in assay [1] worked out at 19.2%.
Same read-out and setting: as for `CNC[C@@H]1CC[C@@H](N)[C@H](O[C@H]2[C@H](O)[C@@H](O[C@H]3OC[C@](C)(O)[C@H](NC)[C@H]3O)[C@H](N)C[C@@H]2N)O1`, the figure is -3.43%.
In the case of “gallium-triquinolin-8-olate, CHEMBL4303465”, the inhibition in assay [2] worked out at 8.35%.
Consider `CC(=O)N1CCC[C@H]1C(=O)N[C@@H](Cc1cnc[nH]1)C(=O)N[C@@H](CO)C(=O)N[C@@H](CS)C(=O)N[C@@H](CC(N)=O)C(N)=O` (Ac-PHSCN-NH2), for which the inhibition in assay [1] was -4.4%.
`C[C@H](Nc1cc(NS(=O)(=O)N2CCC2)nc(SCc2cccc(F)c2F)n1)[C@@H](O)CO`: the inhibition in assay [1] is -3.66%.
On the same count and under the same terms, as for `O=C(CCCS)NC1CCN(C(=O)COc2ccc(Cl)cc2Cl)CC1`, the figure is 7.84%; as for `O=C(NCc1ccc(OC(F)(F)F)cc1)C1c2ccccc2C(=O)N1C1CCOCC1` (stereo not drawn), 1.11%.
Still for that read-out and setting: as for `CCS(=O)(=O)N(C)[C@H]1c2cc(C#N)ccc2OC(C)(C)[C@@H]1O`, the figure is -5.99%; as for `CCO[C@@H](Cc1ccc(OCCn2c(C)ccc2-c2ccc(SC)cc2)cc1)C(=O)O`, 46.3%.
On to SATRAPLATIN, CHEMBL3833367, for which, in assay [2], the inhibition was -6.7%.
Consider `Nc1ncnc2c1c(-c1cccc(OCc3ccccc3)c1)cn2[C@H]1C[C@H](CN2CCCC2)C1`, for which the inhibition in assay [1] was 8.87%.
Regarding `O=C(OCC(COC(=O)c1cccnc1)(COC(=O)c1cccnc1)COC(=O)c1cccnc1)c1cccnc1`, the inhibition in assay [1] was determined as -1.03%.
Take `Nc1ncnc2c1c(-c1ccc(Oc3ccccc3)cc1)nn2C1CCCC1`: the inhibition in assay [1] stood at -1.59%.
Same read-out and setting: as for `O=C(NO)c1cnc(N2CCN(S(=O)(=O)c3ccc4ccccc4c3)CC2)nc1`, the figure is 96.2%.
Still for that read-out and setting: as for `CN1[C@H]2C[C@H](OC(=O)[C@H](CO)c3ccccc3)C[C@@H]1[C@@H](O)C2` (racemic), the figure is 0.83%.
Still for that read-out and setting: as for `O=C(Nc1ccc(S(=O)(=O)Nc2ccccc2Cl)c(Cl)c1)c1ccccn1`, the figure is 13.9%.
As to `O=C1NC(=S)NC(=O)C1C(=O)Nc1ccccc1`, the inhibition in assay [1] came to 95%.
Turning to `CC1CCC2C(C)(C)C3CC12CCC3(C)O` (stereo not drawn), in assay [1], the inhibition was 3.35%.
As for `CCOC(=O)C1=C(N)Oc2ccc(Br)cc2[C@H]1[C@H](C#N)C(=O)OCC`, the inhibition in assay [1] was 13.4%.
`OCCCCO`: the inhibition in assay [1] was -0.89%.
